Activity calls are given as the source filed them. How the source made its calls: active means hit-call score of the fitted dose curve at least 0.9, where 1 is the maximum; inactive means score below 0.9.
Assay: Tanguay_ZF_120hpf_MO24: Oregon State University Tanguay Lab 24 Hour Post-fertilization zebrafish Assay for Mortality (AID 2284389)
Method: Tanguay_ZF_120hpf is a whole embryo, multiplexed endpoint assay using zebrafish larvae exposed for 120 hours post fertilization on a 96-well plate.Tanguay_ZF_120hpf_MO24 is one of one assay component(s) measured or calculated from the Tanguay_ZF_120hpf assay. It is designed to make measurements of zebrafish development as detected with brightfield microscopy of developing zebrafish embryos.Data from the assay component Tanguay_ZF_120hpf_MO24 was analyzed into 1 assay endpoints. This assay endpoint, Tanguay_ZF_120hpf_MO24, was analyzed in the positive analysis fitting direction relative to DMSO as the negative control and baseline of activity. Using a type of viability reporter, gain-of-signal activity can be used to understand changes in developmentals as they relate to the whole embryo. To generalize the intended target to other relatable targets, this assay endpoint is annotated to the zebrafish development intended target family, where the subfamily is embryonic mortality.
Zebrafish husbandry: Tropical 5D wild-type adult zebrafish were housed in at an approximate density of 1000 per 100 gallon tank at the Sinnhuber Aquatic Research Laboratory, Oregon State University, Corvallis, OR. Each tank was kept at standard laboratory conditions of 28C on a 14-h light/10-h dark photoperiod in fish water consisting of reverse osmosis water supplemented with a commercially available salt (Instant Ocean). Spawning funnels were placed into the tanks the night prior, and embryos were collected and staged. To increase bioavailability, the chorion was enzymatically removed using pronase (63.6mg/ml, >/= 3.5U/mg, Sigma-Aldrich: P5147) at 4 hours post fertilization (hpf) using a custom automated dechorionator.Chemical exposures: Six hpf dechorionated embryos were placed 1 embryo per well in a 96-well plate prefilled with 90 ul of EM using automated embryo placement systems (AEPS). Ten microliters of each row of dilution plate 2 was added to 2 exposure plates. The final DMSO concentration used was 0.64% (vol/vol). Thirty-two embryos were also exposed to 5uM trimethyltin chloride (positive control). Plates were sealed to prevent evaporation and foil covered to reduce light exposure and kept in a 28C incubator. Embryos were statically exposed until 120 hpf. At 24 hpf, embryos were assessed for photomotor response using a custom photomotor response analysis tool (PRAT) and for developmental toxicity endpoints (MO24: mortality at 24 hpf, DP: developmental progression, SM: spontaneous movement, and NC: notochord distortion). At 120 hpf, locomotor activity was measured using Viewpoint Zebralab and assessed for 13 endpoints. Zebrafish acquisition and analysis program (ZAAP), a custom program designed to inventory, acquire, and manage zebrafish data, was used to collect developmental endpoints as either present or absent (i.e., binary responses were recorded). If mortality occurred for an embryo (at either 24 or 120 hpf), the non-mortality endpoints were not measured.

Row | SMILES | outcome | AC50
1 | CCN(CCO)S(=O)(=O)C(F)(F)C(F)(F)C(F)(F)C(F)(F)C(F)(F)C(F)(F)C(F)(F)C(F)(F)F | inactive | 
2 | O=S(=O)(O)CCC(F)(F)C(F)(F)C(F)(F)C(F)(F)C(F)(F)C(F)(F)C(F)(F)C(F)(F)F | inactive | 
3 | OCCCCC(F)(F)C(F)(F)C(F)(F)C(F)(F)F | inactive | 
4 | NC(=O)C(F)(F)C(F)(F)C(F)(F)F | inactive | 
5 | O=C(O)C(F)(F)C(F)(F)C(F)(F)OC(F)(F)F | inactive | 
6 | OCC(F)(F)C(F)(F)C(F)(F)C(F)(F)C(F)(F)C(F)(F)CO | inactive | 
7 | NS(=O)(=O)C(F)(F)C(F)(F)C(F)(F)C(F)(F)C(F)(F)C(F)(F)F | inactive | 
8 | FC(F)(F)C(F)(F)C(F)(F)CC1CO1 (configuration not stated) | inactive | 
9 | OCC(F)(F)C(F)(F)C(F)(F)CO | inactive | 
10 | NC(=O)C(F)(F)C(F)(F)C(F)(F)C(F)(F)C(F)(F)C(F)(F)C(F)(F)F |  | 52.7 µM (active)
11 | O=C(O)C(F)(F)C(F)(F)C(F)(F)OC(F)(C(F)(F)F)C(F)(F)F | inactive | 
12 | CO[Si](C)(CCC(F)(F)C(F)(F)C(F)(F)C(F)(F)C(F)(F)C(F)(F)F)OC | inactive | 
13 | O=C(F)C1(F)C(F)(F)C(F)(F)C(F)(F)C(F)(F)C1(F)F | inactive | 
14 | OCC(O)CC(F)(F)C(F)(F)C(F)(F)C(F)(F)F (configuration not stated) | inactive | 
15 | NC(=O)C(F)(F)C(F)(F)C(F)(F)C(F)(F)C(N)=O | inactive | 
16 | NC(=O)C(F)(F)C(F)(F)C(F)(F)C(F)F | inactive | 
17 | C=CC(=O)OCC(F)(F)C(F)(F)C(F)(F)C(F)(F)C(F)(F)C(F)(F)C(F)(F)C(F)F | inactive | 
18 | CN(C(=O)C(F)(F)C(F)(F)C(F)(F)F)[Si](C)(C)C | inactive | 
19 | FC(F)(F)C(F)(F)C(F)(F)C(F)(F)C(F)(F)C(F)(F)C(F)(F)CCI | inactive | 

Row | SMILES | outcome | AC50
20 | C[Si](Cl)(Cl)CCC(F)(F)C(F)(F)C(F)(F)C(F)(F)C(F)(F)C(F)(F)F | inactive | 
21 | O=C(O)CCC(F)(F)C(F)(F)C(F)(F)F | inactive | 
22 | C=CC(=O)OCC(F)(F)C(F)(F)C(F)(F)COC(=O)C=C |  | 29.3 µM (active)
23 | C=CC(=O)OCCC(F)(F)C(F)(F)C(F)(F)C(F)(F)F | inactive | 
24 | O=S(=O)(OCC(F)(F)F)C(F)(F)C(F)(F)C(F)(F)C(F)(F)F | inactive | 
25 | OC(O)C(F)(F)C(F)(F)F | inactive | 
26 | O=C(O)CCC(F)(F)C(F)(F)C(F)(F)C(F)(F)C(F)(F)C(F)(F)C(F)(F)F | inactive | 
27 | O=C(O)C(F)(F)C(F)(F)C(F)(F)C(=O)O | inactive | 
28 | CCOC(=O)CC(=O)C(F)(F)C(F)(F)F | inactive | 
29 | O=S(=O)(Cl)C(F)(F)C(F)(F)C(F)(F)C(F)(F)C(F)(F)C(F)(F)C(F)(F)C(F)(F)F | inactive | 
30 | O=S(=O)(O)CCC(F)(F)C(F)(F)C(F)(F)C(F)(F)F | inactive | 
31 | OCC(F)(F)C(F)(F)C(F)(F)C(F)(F)C(F)(F)C(F)(F)C(F)(F)C(F)(F)CO |  | 72.8 µM (active)
32 | COC(F)(C(F)F)C(F)(F)F (configuration not stated) | inactive | 
33 | NC(O)(C(F)(F)F)C(F)(F)F | inactive | 
34 | CNS(=O)(=O)C(F)(F)C(F)(F)C(F)(F)C(F)(F)C(F)(F)C(F)(F)C(F)(F)C(F)(F)F | inactive | 
35 | FC(F)(F)C(F)(F)C(F)(F)C(F)(F)C(F)(F)C(F)(F)CC[Si](Cl)(Cl)Cl | inactive | 
36 | OCCCC(F)(F)C(F)(F)C(F)(F)C(F)(F)C(F)(F)C(F)(F)C(F)(F)C(F)(F)F | inactive | 
37 | OCC(O)CC(F)(F)C(F)(F)C(F)(F)C(F)(F)C(F)(F)C(F)(F)C(F)(F)C(F)(F)F (configuration not stated) | inactive | 
